Reference: ChEMBL document CHEMBL3988442, “University of Dundee, Small-Polar-MMV Screening Library” (2021)
The whole screen tested about 38,000 compounds, of which about 1,200 (3.2%) showed an effect of 50% or more. The median lay at about -58%. This is one part of a sample in which strong results are shown more often than they occur.

These compounds were tested on Plasmodium falciparum (assay: Calibr Malaria Delayed Death Assay SOP). Conditions: concentration 4.99e-06 (unit not given; other assays of the set use mol/L).
Type: functional, organism-based
Parameters: scale not given: in the data most compounds retested in dose-response had high values

Row | Structure (SMILES) | Percent Effect
1 | O=C(O)C(F)(F)F.O=C(c1ccncc1)N1CCC2(CCCN(c3ncc(F)cn3)C2)C1 (stereo not drawn) | -90.51%
2 | CCN1CCC2(CC1)CC(NC(=O)c1c[nH]cn1)c1ccccc1O2 (stereo not drawn) | -75.27%
3 | O=C(O)C(F)(F)F.O=C([C@@H]1C[C@@H]2CCN(C3CCOCC3)C[C@H]2O1)N1CCOCC1 | -14.29%
4 | CC(C)(C)c1ncc(CNc2ccccc2SCCC(N)=O)s1 | -73.84%
5 | CC(C)Cn1c(=O)n(CCn2cc(Cl)cn2)c2cc(C(=O)O)cnc21 | -13.68%
6 | COc1ccc(C)cc1NC(=O)Nc1cnc(N2CCCC2)nc1 | -31.15%
7 | CC(NCCCN1CCCC1=O)c1cc(Br)ccc1O (stereo not drawn) | 50.26%
8 | N#CCCCS(=O)(=O)NC1(c2cccc(Cl)c2)CC1 | -108.7%
9 | Cc1cc(CN2CCCC2)cc(Oc2ccc3c(c2)CC(CN)O3)c1 (stereo not drawn) | 26.4%
10 | CNc1cc(N2CCCC2CNCc2cccc(C#N)c2)ncn1 (stereo not drawn) | -40.51%
11 | CN(C)CC1CN(Cc2ccc(F)cc2)Cc2nccn2C1.O=C(O)C(F)(F)F.O=C(O)C(F)(F)F (stereo not drawn) | 12.77%
12 | COc1cccc(CN(C)C(=O)CN2CC(n3nc(C)cc3C)C2)c1 | 62.45%
13 | O=c1cc(N2CCCCC2)cnn1CC(O)C(F)(F)F (stereo not drawn) | -156.3%
14 | CS(=O)(=O)c1ccccc1-n1cc(NC(=O)CC2C=CCC2)cn1 (stereo not drawn) | -87.45%
15 | O=C(Nc1nc2c(s1)CN(S(=O)(=O)C1CC1)CC2)c1ccsc1 | -79.83%
16 | CC(O)CN1CCC(CN(C)CCC(=O)NC2CCCC2)CC1 (stereo not drawn) | -87.19%
17 | COc1cc(CN2CCCC23CCN(c2ccccn2)CC3)ccc1F | 1.862%
18 | Fc1cccc(C(NCc2ncc[nH]2)c2ccccc2)c1 (stereo not drawn) | 67.9%
19 | FC(F)(F)c1cc(-c2cccs2)nc(N2CCN3CCCC3C2)n1 (stereo not drawn) | -49.64%
20 | CCN1CCC(CNCc2cc(OC)ccc2OC)C1 (stereo not drawn) | 56.22%

Row | Structure (SMILES) | Percent Effect
21 | O=C(NCCc1nccs1)C(c1ccccc1)n1cnnn1 (stereo not drawn) | -126.4%
22 | CCn1ccnc1C1CCN(Cc2c(F)cccc2F)CC1 | -140%
23 | CC(NCc1cccc(COC2CCCC2)c1)c1cnn(C)c1 (stereo not drawn) | 19.99%
24 | CCc1nc(C)sc1CN1CC[C@@](O)(C2CC2)[C@H](C)C1 | -41.51%
25 | CCN(CC)CCn1cnc(-c2ccccc2)c1-c1cnn(CC)c1 | 18.58%
26 | Cc1cccc(C2CCCN2S(=O)(=O)N(C)C)n1 (stereo not drawn) | -47.51%
27 | COCCC(=O)N1CCC2(CCCN2Cc2ccccc2)C1 (stereo not drawn) | -58.21%
28 | N#Cc1ccc(OCC(O)CN2CCc3cncnc3C2)cc1 (stereo not drawn) | -94.24%
29 | COc1ccc(CN2CCCC2)cc1Oc1cccc(C#N)n1 | 41.79%
30 | CO[C@H]1CCN(c2nnc(C)s2)C[C@@H]1Cc1ccccc1.O=C(O)C(F)(F)F | -43.17%
31 | CN1C(=O)CC(c2cnn(C)c2)C12CCN(C(=O)c1ccco1)CC2 (stereo not drawn) | -26.83%
32 | CC(C)NC(=O)N1CC[C@@H]2CN(S(C)(=O)=O)CCO[C@@H]2C1 | -58.18%
33 | CC(C)N1CCCC2(CCN(c3nccc(C(F)(F)F)n3)C2)C1=O (stereo not drawn) | -74.1%
34 | O=C(c1cccnc1O)N(CCO)Cc1cc(Br)ccc1F | -29.02%
35 | O=C(c1ccnc(CC2COc3ccccc3C2)c1)N1CCCC1 (stereo not drawn) | -41.96%
36 | Cc1c(C(C)NC2CSCCSC2)cnn1-c1ccc(F)cc1F (stereo not drawn) | -8.599%
37 | Cn1c(CN2CCCCCC2)cc(=O)c(O)c1CN1CCCC1 | 59.19%
38 | O=S(=O)(c1ccc(F)cc1Cl)N1CCCC1c1ccncc1 (stereo not drawn) | -22.12%
39 | CS(=O)(=O)N1CCC2(CCN(Cc3nccs3)CC2)CC1.O=C(O)C(F)(F)F | -92.74%
40 | Cc1cc(C[S+]([O-])CC(=O)NCc2ccccc2)no1 (stereo not drawn) | -44.89%

Row | Structure (SMILES) | Percent Effect
41 | COc1ccc(S(=O)(=O)N2C[C@@H]3CN(C)CCO[C@@H]3C2)cc1 | 58.7%
42 | O=C(O)C(F)(F)F.O=C(O)C(F)(F)F.O=C(c1cccnc1)N1CCN2C[C@H](OCc3ccccc3)C[C@H]2C1 | -25.13%
43 | O=C(Cn1ccc2sccc2c1=O)NCCC1=CCCCC1 | -67.23%
44 | CC(O)CN1CCC(CNCc2cccc(Cl)c2)CC1 (stereo not drawn) | 87.41%
45 | N[C@@H]1CC[C@@H](Nc2nccc(CCC(F)(F)F)n2)C1 | -7.999%
46 | CC[C@H]1CN2CC[C@H]1C[C@@H]2CNC(=O)NC1CCCCC1 | -27.77%
47 | Cc1cc(=O)n2nc(Oc3ccc(C#N)cc3Cl)sc2n1 | 19.91%
48 | CN1CC[C@H]2[C@H](C[C@@H](CN3CCCC3)N2c2nccs2)C1.O=C(O)C(F)(F)F.O=C(O)C(F)(F)F.O=C(O)C(F)(F)F | 72.73%
49 | CC(C)Cc1cc(NC(=O)c2cc(Cl)c[nH]2)n(C)n1 | 10.73%
50 | O=C(NCCc1cc(F)ccc1F)NC(CO)c1ccccc1 (stereo not drawn) | -122.1%
51 | COc1cccc(N2C(=O)CC3(CCCNC3)C2=O)c1.Cl (stereo not drawn) | -161.5%
52 | Cc1ccccc1C(Nc1ncnc2c1CCNC2)c1ccccc1 (stereo not drawn) | 22.99%
53 | Cc1nn(C)c2ncc(NC(=O)N3CCCCCC3)cc12 | -40.12%
54 | COc1cccc(CN2CCCCC2CN2CCOCC2)c1F (stereo not drawn) | 2.016%
55 | CC(C)(C)OC(=O)N1CCCN(c2nnc(Br)s2)CC1 | -110%
56 | COc1cc2c(cc1CNC(=O)C(C)n1ccnc1C(C)C)CCC2 (stereo not drawn) | 59.1%
57 | CC(C)(C(=O)NCCCC(N)=O)c1cccc(Br)c1 | -41.82%
58 | CCOC1COC2(CCN(Cc3cccc(C)n3)CC2)C1.O=C(O)C(F)(F)F (stereo not drawn) | -37.49%
